The campaign covered roughly 310,000 compounds. About 14,000 (4.5%) showed an effect of 50% or more. Effects have a minus sign here. Only a selection was taken, and strong results are over-represented in it overall.
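Further: peak tail current of the secondary pulse compared with the same well before compound.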

Chain of human ether-à-go-go-related gene (hERG) potassium channel (Q12809 whole entry, looked up): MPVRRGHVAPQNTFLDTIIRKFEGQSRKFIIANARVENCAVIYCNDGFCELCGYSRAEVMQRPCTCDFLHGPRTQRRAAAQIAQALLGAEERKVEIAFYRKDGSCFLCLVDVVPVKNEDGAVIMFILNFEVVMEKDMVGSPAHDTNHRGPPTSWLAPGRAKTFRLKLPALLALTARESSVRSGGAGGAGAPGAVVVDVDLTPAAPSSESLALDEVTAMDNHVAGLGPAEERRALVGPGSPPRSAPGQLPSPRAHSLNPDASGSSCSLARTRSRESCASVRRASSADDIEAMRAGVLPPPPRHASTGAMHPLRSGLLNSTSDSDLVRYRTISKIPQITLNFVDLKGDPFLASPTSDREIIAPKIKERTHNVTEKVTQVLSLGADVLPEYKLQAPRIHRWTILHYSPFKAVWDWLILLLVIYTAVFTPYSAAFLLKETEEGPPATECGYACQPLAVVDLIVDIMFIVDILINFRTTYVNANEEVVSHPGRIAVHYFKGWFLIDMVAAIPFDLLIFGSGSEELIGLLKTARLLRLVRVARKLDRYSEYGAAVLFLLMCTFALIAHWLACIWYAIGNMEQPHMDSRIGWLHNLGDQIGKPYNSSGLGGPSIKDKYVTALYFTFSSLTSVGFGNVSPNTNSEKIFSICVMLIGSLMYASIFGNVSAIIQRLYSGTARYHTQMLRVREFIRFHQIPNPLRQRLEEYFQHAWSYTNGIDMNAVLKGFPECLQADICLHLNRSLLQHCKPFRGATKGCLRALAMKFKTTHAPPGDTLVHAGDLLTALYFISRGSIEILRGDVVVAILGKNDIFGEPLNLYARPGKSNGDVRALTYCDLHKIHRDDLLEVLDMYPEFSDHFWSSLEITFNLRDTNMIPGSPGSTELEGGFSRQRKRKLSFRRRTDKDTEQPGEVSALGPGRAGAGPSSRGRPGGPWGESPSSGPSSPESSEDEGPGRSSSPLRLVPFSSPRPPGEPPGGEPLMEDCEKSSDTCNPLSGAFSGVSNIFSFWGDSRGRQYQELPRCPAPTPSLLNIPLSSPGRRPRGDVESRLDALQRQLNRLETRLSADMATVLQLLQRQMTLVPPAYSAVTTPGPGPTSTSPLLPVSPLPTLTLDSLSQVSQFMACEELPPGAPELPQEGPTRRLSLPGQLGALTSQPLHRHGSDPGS

This assay concerns the target human ether-à-go-go-related gene (hERG) potassium channel (human, UniProt Q12809). The assay can be described thus: primary screen, population patch clamp on CHO cells stably expressing hERG; higher = less effect of the substance.
Consider `COc1cc(NC(=O)CSCc2ccccc2)c(C(=O)O)cc1OC`, for which the “hERG current change (%, negative = inhibition) at 10uM” value is given as 11.2%.

With `Cc1cc(C(=O)CN2C(=O)c3ccccc3C2=O)c(C)n1C1CC1`, the “hERG current change (%, negative = inhibition) at 10uM” value is recorded as -1.31%.

`CN=c1sc2ccccc2n1CC(O)c1ccccc1` (stereo not shown): the “hERG current change (%, negative = inhibition) at 10uM” value was found to be -21.4%.

With `Cc1ccc(C(=O)COC(=O)CNC(=O)c2ccc(Br)o2)cc1[N+](=O)[O-]`, the “hERG current change (%, negative = inhibition) at 10uM” value was 4.86%.

For `Cc1nc(Nc2ccc3c(c2)OCCO3)c2oc3ccccc3c2n1`, the “hERG current change (%, negative = inhibition) at 10uM” value stood at -5.62%.

In the case of `Cn1c(=O)[nH]c(=O)c2c1nc(Br)n2CC(O)COc1ccc(Cl)cc1` (stereo not shown), the “hERG current change (%, negative = inhibition) at 10uM” value is on record as -63.6%.

On to `CCOc1cc(C2Nc3ccccc3C(=O)N2c2ccccc2OC)ccc1O` (stereo not shown), for which the “hERG current change (%, negative = inhibition) at 10uM” value is recorded as 1.46%.

For the molecule `COc1cc2cc(C(=O)N3CCOCC3)cc(-c3ccc(C)cc3)c2cc1OC`, the “hERG current change (%, negative = inhibition) at 10uM” value amounted to -8.61%.

Consider `Cc1ccccc1C(=O)NC1CCN(CC(=O)NCc2cccs2)CC1`, for which the “hERG current change (%, negative = inhibition) at 10uM” value turned out to be 6.14%.

With `Cc1ccc(CNC(=O)CCCn2nc(C)c3c(C)n(-c4ccccc4)nc3c2=O)cc1`, the “hERG current change (%, negative = inhibition) at 10uM” value is recorded as 5.48%.

On to `CCOC(=O)C1=C(O)/C(=C\c2ccc(O)c(OCC)c2)N=C1C`, for which the “hERG current change (%, negative = inhibition) at 10uM” value came out at 8.17%.

In the case of `CN1CCN(CCCN(Cc2cccs2)C(=S)Nc2ccc(Cl)cc2)CC1`, the “hERG current change (%, negative = inhibition) at 10uM” value was -71.8%.

On to `CN(C)C(CNC(=O)c1cccc(C(F)(F)F)c1)c1ccco1` (stereo not shown), for which the “hERG current change (%, negative = inhibition) at 10uM” value was -11.8%.

`Cc1nc(CCNC(=O)CC2C(=O)NCCN2Cc2ccoc2)nc2c1CCCC2` (stereo not shown): the “hERG current change (%, negative = inhibition) at 10uM” value was -36.7%.

With `COc1ccc(OC)c(CN2CCN(CCCc3ccccc3)C(CCO)C2)c1` (stereo not shown), the “hERG current change (%, negative = inhibition) at 10uM” value was -68.6%.

For the molecule `CCOC(=O)C1CCN(CCC(=O)Nc2ccc(C)cc2)CC1`, the “hERG current change (%, negative = inhibition) at 10uM” value is -32.4%.

In the case of `Cc1ccc(N(C(=O)c2snc(C(N)=O)c2N)C(C(=O)NCC2CCCO2)c2c[nH]c3ccccc23)cc1` (stereo not shown), the “hERG current change (%, negative = inhibition) at 10uM” value came out at -6.36%.

In the case of `O=C(Nc1ccc(F)cc1)C(c1ccccc1)N1CCN(CC(=O)N2CCCC2)CC1` (stereo not shown), the “hERG current change (%, negative = inhibition) at 10uM” value is reported as -65.3%.

In the case of `CC(COc1ccccc1)N1CCC(CO)(Cc2ccccc2)CC1` (stereo not shown), the “hERG current change (%, negative = inhibition) at 10uM” value is given as -50.6%.

Turning to `CCN1C(Nc2ccccc2)=NC[C@@H]1Cc1ccccc1`, the “hERG current change (%, negative = inhibition) at 10uM” value is reported as -26%.

For the molecule `CCC(=O)N1CCN(c2ccc(Cl)cc2NC(=O)c2ccc3c(c2)OCCO3)CC1`, the “hERG current change (%, negative = inhibition) at 10uM” value is -37.2%.

With `COc1ccc(C2c3ccc4ccccc4c3Oc3ncn(CCCO)c(=N)c32)cc1OC` (stereo not shown), the “hERG current change (%, negative = inhibition) at 10uM” value is -62.3%.

Regarding `O=C(NCCO)C(=O)NCC1OCCCN1S(=O)(=O)c1cc(F)ccc1F` (stereo not shown), the “hERG current change (%, negative = inhibition) at 10uM” value is listed as 13.6%.

Regarding `COc1ccc(S(=O)(=O)N2CCN(c3nc(C)cc(C)n3)CC2)cc1`, the “hERG current change (%, negative = inhibition) at 10uM” value is listed as 2.96%.

As to `Cc1cc(OCC(=O)Nc2ccc(OCc3ccccc3)cc2)nc(C(C)C)n1`, the “hERG current change (%, negative = inhibition) at 10uM” value amounted to 3.36%.

For `O=C(O)CCCCCn1c(SCC(=O)N2CCCC2)nc2ccsc2c1=O`, the “hERG current change (%, negative = inhibition) at 10uM” value was 16.9%.

In the case of `CCN(CC)C(=O)CSc1nnc(-c2cccs2)n1Cc1ccco1`, the “hERG current change (%, negative = inhibition) at 10uM” value is recorded as -11%.

On to `O=C1c2ccccc2C(O)(Cc2ccccc2)N1Cc1ccco1` (stereo not shown), for which the “hERG current change (%, negative = inhibition) at 10uM” value came out at 10.1%.

In the case of `CCN(C1CCS(=O)(=O)C1)S(=O)(=O)c1ccc2ccccc2c1` (stereo not shown), the “hERG current change (%, negative = inhibition) at 10uM” value is on record as -10.5%.

Take `Fc1ccccc1NC(=S)NNc1ncc(C(F)(F)F)cc1Cl`: the “hERG current change (%, negative = inhibition) at 10uM” value is given as 21.2%.

With `Cc1ccccc1CN1CCN(CCCc2ccccc2)C(CCO)C1` (stereo not shown), the “hERG current change (%, negative = inhibition) at 10uM” value is -70%.

Regarding `O=C(Nc1ccccc1N1CCOCC1)c1cccnc1`, the “hERG current change (%, negative = inhibition) at 10uM” value is given as 15%.

For `CCOC(=O)C1(CCOc2ccccc2)CCN(Cc2cc(OC)c(O)cc2Cl)CC1`, the “hERG current change (%, negative = inhibition) at 10uM” value is on record as -69.2%.

Turning to `CC(=O)N1CC[n+]2c(-c3ccc([N+](=O)[O-])cc3)csc21.[Br-]`, the “hERG current change (%, negative = inhibition) at 10uM” value is -68.9%.

In the case of `c1ccc(CCNc2ncnc3sccc23)nc1`, the “hERG current change (%, negative = inhibition) at 10uM” value was determined as 26.8%.

On to `Cc1cccc(C)c1NC(=O)C1(N(Cc2ccco2)C(=O)CC2NC(=O)NC2=O)CCCCC1` (stereo not shown), for which the “hERG current change (%, negative = inhibition) at 10uM” value was 7.25%.

Consider `COc1cc(NC(=O)c2cc3ccccc3o2)c(OC)cc1Cl`, for which the “hERG current change (%, negative = inhibition) at 10uM” value was 16.3%.

With `Cc1ccc(CSCC(=O)N2CCOCC2)cc1`, the “hERG current change (%, negative = inhibition) at 10uM” value is given as 8.89%.

In the case of `O=C(Cc1ccccc1)NC(NCCCN1CCOCC1)(C(F)(F)F)C(F)(F)F`, the “hERG current change (%, negative = inhibition) at 10uM” value was 5.2%.

Regarding `Cc1ccc(S(=O)(=O)c2nc(-c3cccs3)oc2NCCCN(C)C)cc1`, the “hERG current change (%, negative = inhibition) at 10uM” value was -67.8%.

As to `COc1ccccc1N1CCN(C2CCCN(Cc3ccccc3OCCO)C2)CC1` (stereo not shown), the “hERG current change (%, negative = inhibition) at 10uM” value is -25.5%.

As to `CN(C)C1=NC[C@H](Cc2ccccc2)N1CCCC1CCCCC1`, the “hERG current change (%, negative = inhibition) at 10uM” value is listed as -70.8%.

Consider `CN1CCN(c2ccc(NC(=O)CN3CCOCC3)cc2F)CC1`, for which the “hERG current change (%, negative = inhibition) at 10uM” value is 24.5%.

With `O=C(Nc1nccs1)c1nc[nH]c1C(=O)NCc1ccccc1`, the “hERG current change (%, negative = inhibition) at 10uM” value was 3.34%.

For the molecule `CC(Sc1nnc(C2CC2)n1C1CC1)C(=O)Nc1cccc(S(=O)(=O)N(C)C)c1` (stereo not shown), the “hERG current change (%, negative = inhibition) at 10uM” value was found to be -19.5%.

As for `Cc1ccc(-c2noc(CCC(=O)Nc3ccccc3N3CCN(C)CC3)n2)cc1`, the “hERG current change (%, negative = inhibition) at 10uM” value turned out to be -33.7%.

Regarding `CCC(=O)NCCc1nc2cc(NC(=O)c3ccc(F)cc3)ccc2n1C`, the “hERG current change (%, negative = inhibition) at 10uM” value is recorded as 1.29%.

As for `N#CC1(NC(=O)COC(=O)c2cc([N+](=O)[O-])ccc2N2CCOCC2)CCCCC1`, the “hERG current change (%, negative = inhibition) at 10uM” value is reported as -55.3%.

`Cc1ccccc1Oc1cc(-n2ncc(Cl)c(Cl)c2=O)ncn1`: the “hERG current change (%, negative = inhibition) at 10uM” value turned out to be 6.67%.

Take `CC(C)(C)c1ccc(OCC(O)CN2CCOCC2)cc1` (stereo not shown): the “hERG current change (%, negative = inhibition) at 10uM” value is listed as -3.19%.

As to `O=C(CN1CCOCC1)OCCCc1ccccc1`, the “hERG current change (%, negative = inhibition) at 10uM” value is 9.77%.

Regarding `COC(=O)c1ccc(NC(=O)CSCc2ccccc2)cc1`, the “hERG current change (%, negative = inhibition) at 10uM” value is recorded as -13.8%.

As for `O=C(N[C@@H]1CCC(=O)N(CC[C@H](Sc2ccc(Br)cc2)c2ccccc2)CC1)OCc1ccccc1`, the “hERG current change (%, negative = inhibition) at 10uM” value is listed as 0.417%.

`CC(=O)c1cnc(Oc2cc(Cl)ccc2Cl)nc1C`: the “hERG current change (%, negative = inhibition) at 10uM” value was 0.763%.

Turning to `COc1ccc(N2CCN(S(=O)(=O)c3c(C)noc3/C=C/N(C)C)CC2)cc1`, the “hERG current change (%, negative = inhibition) at 10uM” value is given as -0.914%.

With `COc1ccc(CCN2C(=O)C3C4CC(C5C(C(=O)NN)=NOC45)C3C2=O)cc1OC` (stereo not shown), the “hERG current change (%, negative = inhibition) at 10uM” value was 7.3%.

With `COc1ccc(CCNC(=O)COC(=O)C2COc3ccccc3O2)cc1` (stereo not shown), the “hERG current change (%, negative = inhibition) at 10uM” value is -0.23%.

Turning to `OCCN1CCN(c2nc(-c3ccccc3)c3cc(Br)ccc3n2)CC1`, the “hERG current change (%, negative = inhibition) at 10uM” value was -47.7%.

For the origin of these results see paper PMC4336329 (PLoS ONE, 2015).
